According to PubChem BioAssay (EPA / NIEHS):
Calls of active or inactive are those of the source. Rule for the calls: active = hit-call score of the fitted dose curve at least 0.9, where 1 is the maximum; inactive = score below 0.9.

What was measured:
[1] = APR_HepG2_CellCycleArrest_24hr: Apredica 24-hour HepG2 Assay for Cell Cycle Arrest (AID 2282905); details: imaging, actives raise or lower the signal;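 note: cell cycle arrest scored as ratio of 2N to 4N nuclear DNA content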
Procedure, shortened: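 Compounds (0.39 to 200 uM, final DMSO 0.5% v/v) are applied to HepG2 cells for 24 hours; cells are then fixed, permeabilized and nuclei labeled with Hoechst 33342. Automated imaging measures DNA content, and activity is fitted in both directions against DMSO.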

[2] = APR_HepG2_NuclearSize_24hr: Apredica 24-hour HepG2 Assay for Nuclear Size (AID 2282907); details: high-content imaging, actives raise or lower the signal
Procedure, shortened: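 Nuclear size is measured by fluorescence high-content imaging of Hoechst-labelled HepG2 nuclei after 24 hr of treatment (0.39–200 uM, 0.5% DMSO). Cells are fixed in 3.7% formaldehyde before staining, and DMSO serves as the baseline for bidirectional curve fitting.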

[3] = APR_HepG2_CellLoss_24hr: Apredica 24-hour HepG2 Assay for Cell Loss (AID 2282908); details: high-content imaging;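 for AC50: fit in both directions so a hit may be cell loss or gain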
Procedure, shortened: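 Nuclear count serves as the viability measure: treated cells are fixed, permeabilized and labelled with Hoechst 33342, and six images per well are analysed to identify valid nuclei. Doses span 0.39–200 uM, and activity in either direction is scored against DMSO.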

[4] = APR_HepG2_MicrotubuleCSK_24hr: Apredica 24-hour HepG2 Assay for Microtubule CSK Stabilty (AID 2282909); details: HepG2 microtubule cytoskeleton imaging, actives raise or lower the signal
Procedure, shortened: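 Compounds were applied to HepG2 cells for 24 hours across 0.39–200 uM in duplicate, with final DMSO at 0.5% v/v. Fixed, permeabilized cells were labeled for alpha-tubulin and nuclei, and tubulin fluorescence was quantified by imaging, fitted bidirectionally against DMSO.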

[5] = APR_HepG2_MitoticArrest_24hr: Apredica 24-hour HepG2 Assay for Mitotic Arrest (AID 2282910); details: high-content imaging, actives raise or lower the signal
Procedure, shortened: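 High-content imaging of fixed HepG2 cells labeled with Hoechst 33342 and anti-phospho-histone H3, after 24 h treatment. Ten concentrations 0.39 to 200 uM in duplicate, final DMSO 0.5%; changes fitted both directions relative to DMSO.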

[6] = APR_HepG2_MitoMass_24hr: Apredica 24-hour HepG2 Assay for Mitochondrial Mass (AID 2282912); details: high-content imaging, actives raise or lower the signal
Procedure, shortened: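 After 24 hr of treatment at 0.39 to 200 uM, HepG2 cells take up 250 nM MitoTracker Red CMXRos for 30 min and are then fixed with 3.7% formaldehyde. Per-well images are quantified, and any change in either direction is scored against solvent.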

[7] = APR_HepG2_p53Act_24hr: Apredica 24-hour HepG2 Assay for p53 Activation (AID 2282913); details: high-content imaging, actives raise or lower the signal;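 note: p53 protein immunofluorescence averaged per cell in HepG2 with Hoechst nuclei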
Procedure, shortened: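 Human HepG2 liver cells; 24 hr cpd treatment, 0.39–200 uM, 0.5% DMSO final. Fixed in 3.7% formaldehyde, permeabilized with 0.5% Triton X-100, stained with anti-p53/Cy5 plus Hoechst 33342. Six images per well at 20x; gain or loss vs DMSO.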

[8] = APR_HepG2_CellCycleArrest_72hr: Apredica 72-hour HepG2 Assay for Cell Cycle Arrest (AID 2282914); details: high-content imaging, actives raise or lower the signal
Procedure, shortened: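 Read-out is Hoechst-stained nuclear DNA content measured by automated fluorescence imaging (20x, six images per well), fitted in both directions relative to DMSO. Human HepG2 liver cells received 0.39–200 uM compound for 72 hr at 0.5% v/v DMSO.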

[9] = APR_HepG2_CellLoss_72hr: Apredica 72-hour HepG2 Assay for Cell Loss (AID 2282915); details: high-content imaging
Procedure, shortened: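 Cell number comes from Hoechst 33342-labelled nuclei, imaged at 20x after 3.7% formaldehyde fixation. Dosing was 0.39–200 uM, ten concentrations in duplicate, 0.5% DMSO final, for 72 h. Bidirectional fit relative to DMSO baseline.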

[10] = APR_HepG2_P-H2AX_72hr: Apredica 72-hour HepG2 Assay for H2AX Phosphorylation (AID 2282916); details: imaging, actives raise or lower the signal;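 note: phospho-histone H2A.x immunostain intensity per cell marking DNA damage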
Procedure, shortened: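 Human hepatoma HepG2 cells are dosed across ten concentrations (0.39 to 200 uM, 0.5% v/v DMSO) and incubated 72 hr. Phospho-histone H2A.x is then detected by antibody staining alongside c-Jun and Hoechst, and quantified by automated fluorescence imaging.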

[11] = APR_HepG2_MitoMembPot_72hr: Apredica 72-hour HepG2 Assay for Mitochondrial Membrane Potential (AID 2282917); details: imaging, actives raise or lower the signal
Procedure, shortened: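 Membrane potential read by MitoTracker Red CMXRos (250 nM, 30 min, pre-fixation) fluorescence imaging of HepG2 after 72 hr exposure. Ten concentrations, 0.39–200 uM, duplicate wells, 0.5% DMSO; fitted in both directions against DMSO baseline.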

[12] = APR_HepG2_MitoticArrest_72hr: Apredica 72-hour HepG2 Assay for Mitotic Arrest (AID 2282918); details: high-content imaging, actives raise or lower the signal
Procedure, shortened: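 Read-out is phospho-histone H3 immunofluorescence with Hoechst nuclear segmentation, imaged at 20x. Human HepG2 liver cells received ten concentrations (0.39–200 uM, final DMSO 0.5% v/v) for 72 hr before fixation. Gain or loss of signal was fitted relative to DMSO.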

[13] = APR_HepG2_MicrotubuleCSK_72hr: Apredica 72-hour HepG2 Assay for Microtubule CSK Stabilty (AID 2282919); details: HepG2 microtubule cytoskeleton, high-content imaging, actives raise or lower the signal
Procedure, shortened: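 High-content imaging of alpha-tubulin staining in fixed HepG2 cells after 72 hr treatment with ten concentrations from 0.39 to 200 uM (0.5% DMSO). Fitting was bidirectional against DMSO; taxol served as positive control.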

[14] = APR_HepG2_P-H2AX_24hr: Apredica 24-hour HepG2 Assay for H2AX Phosphorylation (AID 2282920); details: high-content imaging, actives raise or lower the signal
Procedure, shortened: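 HepG2, 24 hr, cpd 0.39–200 uM (10 conc, duplicate), DMSO 0.5% v/v final. Fix 3.7% formaldehyde, Triton X-100 permeabilize, anti-phospho-H2A.x 1:200 + Hoechst 2 ug/mL. Imaged, bidirectional fit vs DMSO.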

[15] = APR_HepG2_StressKinase_72hr: Apredica 72-hour HepG2 Assay for Stress Kinase (AID 2282921); details: HepG2 stress kinase (phospho-c-Jun) imaging, actives raise or lower the signal
Procedure, shortened: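 After a 72 h compound treatment spanning 0.39 to 200 uM, formaldehyde-fixed cells are labelled for phosphorylated c-Jun and nuclei, imaged by automated fluorescence microscopy, and activity is fitted in both directions relative to DMSO controls.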

[16] = APR_HepG2_StressKinase_24hr: Apredica 24-hour HepG2 Assay for Stress Kinase (AID 2282922); details: HepG2 stress kinase (phospho-c-Jun) imaging, actives raise or lower the signal
Procedure, shortened: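 High-content imaging of phospho-c-Jun immunofluorescence in fixed, permeabilized HepG2 cells after 24 h dosing. Ten concentrations, 0.39 to 200 uM, run in duplicate at 0.5% v/v DMSO; gain or loss of signal versus DMSO.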

[17] = APR_HepG2_MitoMass_72hr: Apredica 72-hour HepG2 Assay for Mitochondrial Mass (AID 2282924); details: high-content imaging, actives raise or lower the signal;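 note: MitoTracker Red CMXRos stain intensity per cell imaged as mitochondrial mass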
Procedure, shortened: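 Readout is imaged MitoTracker Red (250 nM, 30 min, pre-fixation) signal, fitted bidirectionally against DMSO baseline. Human HepG2 liver cells received compound 0.39–200 uM in duplicate for 72 hr, final DMSO 0.5%.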

[18] = APR_HepG2_NuclearSize_72hr: Apredica 72-hour HepG2 Assay for Nuclear Size (AID 2282925); details: high-content imaging, actives raise or lower the signal
Procedure, shortened: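 Nuclear size was read by high-content imaging of Hoechst 33342 stain after formaldehyde fixation. Compounds ran 72 h on HepG2 at 0.39 to 200 uM, with final DMSO 0.5% v/v. Curves fitted both directions relative to DMSO control.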

[19] = APR_HepG2_MitoMembPot_24hr: Apredica 24-hour HepG2 Assay for Mitochondrial Membrane Potential (AID 2282911); details: imaging, actives raise or lower the signal
Procedure, shortened: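 Cells are dosed for 24 hr across 0.39 to 200 uM with solvent held at 0.5% DMSO. They are then stained with 250 nM MitoTracker Red CMXRos for 30 min, fixed in 3.7% formaldehyde and imaged.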

[20] = APR_HepG2_p53Act_72hr: Apredica 72-hour HepG2 Assay for p53 Activation (AID 2282923); details: high-content imaging, actives raise or lower the signal;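 note: average cellular p53 protein immunofluorescence intensity in HepG2 cells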
Procedure, shortened: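 Imaging-based endpoint: after 72 hr compound exposure (up to 200 uM, 0.5% DMSO), fixed and permeabilized monolayers were labelled with anti-p53 antibody and imaged; signal change in either direction was fitted relative to DMSO controls.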

Measured: AC50

CCCCc1nc2cccnc2n1Cc1ccc(-c2ccccc2-c2nnn[nH]2)cc1
active: [2] 51 µM | [3] 32.6 µM | [4] 35.7 µM | [6] 28.1 µM | [7] 31.1 µM | [9] 65.2 µM | [12] 67.1 µM | [13] 94.4 µM | [14] 48.6 µM | [17] 118 µM
inactive: [1] | [5] | [8] | [10] | [11] | [15] | [16] | [18]

CCCCCCCCCCCCCCOS(=O)(=O)O
inactive: [2] | [4] | [6] | [8] | [13] | [15] | [16] | [18]
active: [1] 110 µM | [3] 117 µM | [5] 109 µM | [7] 100 µM | [9] 110 µM | [10] 110 µM | [11] 110 µM | [12] 98.5 µM | [14] 114 µM | [17] 121 µM

O=C1CCCCC1
not listed: [7] | [10] | [20]
inactive: all other assays above

O=C1c2c(O)cccc2Cc2cccc(O)c21
active: [11] 19.3 µM
not listed: [19]
inactive: all other assays above

CCCC(=O)O
not listed: [7] | [20]
inactive: all other assays above

CCCCC(CC)CO (stereo unspecified)
not listed: [19] | [20]
inactive: all other assays above

CC(=O)OCC(COC(C)=O)OC(C)=O
not listed: [7] | [20]
inactive: all other assays above
